NPC1 promoter act: activators of NPC1 promoter. Huh7 NPC1 promoter luciferase reporter, 24 h. Potency, µM (top dose mostly 9.22 µM), most hits filed as activators. actives 2.4% (n = 320,000); note: nearly all actives have a fitted effect of over 60% in size
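In 1536-well qHTS, Huh7 cells harboring an NPC1 promoter–luciferase construct received compound for 24 h; activation was quantified by luminescence following luciferase reagent addition.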
KinaseGlo FLuc: blocks Kinase-Glo luciferase, a counter-screen artifact | AID 1379 | Potency, µM (titrated, usually from 38.3 µM), hits mostly inhibitors | Kinase-Glo luciferase, ATP luminescence, 8 min | actives 0.28% (n = 200,000); note: nearly all actives have a fitted effect of over 60% in size
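Kinase-Glo luciferase light output from ATP and luciferin was measured with 10 uM ATP, within the enzyme's linear range. Buffer: 50 mM imidazole pH 7.2, 50 mM KCl, 7 mM MgCl2, 0.01% Tween 20, 0.05% BSA; luminescence read after 8 min at ambient temperature.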
FLuc modulator: firefly luciferase modulation, counter-screen for miR-21 project; P08659; purified FLuc, Km substrates, luminescence inhibition; Potency, µM (doses to about 57.5 µM), usual class: inhibitors; actives 6.9% (n = 360,000); note: nearly all actives have a fitted effect of over 55% in size
Target sequence (P08659 whole entry, looked up): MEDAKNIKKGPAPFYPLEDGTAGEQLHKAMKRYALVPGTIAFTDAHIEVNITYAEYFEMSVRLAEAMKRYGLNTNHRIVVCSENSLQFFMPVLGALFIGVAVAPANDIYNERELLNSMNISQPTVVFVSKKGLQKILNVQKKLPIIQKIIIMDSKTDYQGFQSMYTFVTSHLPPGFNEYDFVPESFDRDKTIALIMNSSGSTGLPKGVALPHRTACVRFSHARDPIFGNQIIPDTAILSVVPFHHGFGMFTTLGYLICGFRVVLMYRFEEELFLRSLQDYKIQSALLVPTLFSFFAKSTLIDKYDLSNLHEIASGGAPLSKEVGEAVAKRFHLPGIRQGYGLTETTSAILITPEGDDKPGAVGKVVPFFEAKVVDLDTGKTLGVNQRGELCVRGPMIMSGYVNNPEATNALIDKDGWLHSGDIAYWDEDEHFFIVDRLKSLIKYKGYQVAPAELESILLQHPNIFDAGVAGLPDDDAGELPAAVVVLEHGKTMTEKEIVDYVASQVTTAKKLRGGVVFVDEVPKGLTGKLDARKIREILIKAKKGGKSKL
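Purified P. pyralis luciferase, 10 nM final, with Km-level 10 uM D-luciferin and 10 uM ATP in 50 mM Tris acetate pH 7.5, 10 mM Mg acetate, 0.01% Tween-20, 0.05% BSA; 6-point qHTS titration about 60 µM downward; luminescence read.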
Rab9 prom act: activates the Rab9 promoter | actives 2.8% (n = 320,000) | Huh7 Rab9 promoter-luciferase reporter, luminescence, 24 h | Potency, µM (series often up to 9.22 µM), usual class: activators; note: nearly all actives have a fitted effect of over 60% in size
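Huh7 reporter line, Rab9 promoter upstream of luciferase. Compound exposure 24 h at 37 °C in reduced-serum medium with 10% FBS. Read-out: luminescence.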
SMN2 splice enh: enhancers of SMN2 splice variant expression; HEK293 SMN2-luciferase splicing reporter, luminescence, 30-36 h; actives 2.8% (n = 210,000); AID 1458; Potency, µM (titrated, usually from 46.1 µM), most hits filed as activators; note: nearly all actives have a fitted effect of over 55% in size
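HEK293 cells carry an SMN2 […]–luciferase reporter in which exon 7 inclusion puts luciferase in frame. Cells were plated 10-12 h before compound addition, then incubated 30-36 h at 37C. ONE-Glo luminescence was read; sodium butyrate at 4.5 mM final served as control.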
ELG1 genotoxic: genotoxicity induction in ELG1-luciferase HEK293T cells; HEK293T ELG1-luciferase reporter, luminescence, 16 h; Potency, µM (highest dose often 46 µM), most hits filed as activators; actives 1.3% (n = 330,000); AID 504466; note: nearly all actives have a fitted effect of over 60% in size
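Quantitative HTS format in 1536-well plates. HEK293T ELG1-luciferase reporter cells receive test compound and are incubated 16 hr at 37 °C, 5% CO2; ONE-Glo added, 30 min room temperature, then luminescence read.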
Numbers stand for hits; n = inactive; u = inconclusive; x = no result shown; ! = not confirmed by another sample; [ ] = dose if it differs, or a comment. Compounds with a hit are over-represented: about 7.5% of the library has one in this group of screens. Calls come from the whole dose curve; as a rule, active = well fitted curve in the direction sought with a large enough effect; inconclusive = small, poorly fitted or top-dose-only effect, or another doubt; inactive = no such curve, though single readings can be large; an effect the other way counts as inactive or inconclusive.

SMILES | NPC1 promoter act | KinaseGlo FLuc | FLuc modulator | Rab9 prom act | SMN2 splice enh | ELG1 genotoxic
COc1cc(/C=N/NC(=O)c2ccc3nc[nH]c3c2)cc(OC)c1OC | n | x | 12µM | n | x | n
Clc1ccc(N2CCN(c3cnc4ccccc4n3)CC2)cc1 | u | n | 17µM | u | n | u
Cc1ccc(CCNC(=O)C2CCCN(S(=O)(=O)c3ccc4c(c3)oc(=O)n4C)C2)cc1 (stereo not given) | x | x | n | x | n | x
C=CCn1cccc(C(=O)Nc2ccc(C)c(C)c2)c1=O | 1.58µM | x | 10.7µM | 2.24µM | x | u
Cc1ccc(-n2cc(CNC(C)Cn3cncn3)c(-c3ccc(F)cc3)n2)cc1 (stereo not given) | n | n | 16.9µM | n | n | n
COc1ccc(-c2noc(-c3ccc(C)cc3Cl)n2)cc1OC | x | x | u | x | n | x
O=C(NNc1cc(Br)c(O)c(Br)c1)c1ccccc1 | n | n | 21µM | n | n | n
CC(C)(C)C(=O)/C=C/c1ccc(Oc2ccccc2)cc1 | u | x | 6µM | 6.3µM | x | u
COc1cccc2c1cc1c(=O)n(CC(=O)N3CCC(C)CC3)nc(C)n12 | n | x | n | n | n | n
COCCCn1c(=S)[nH]c2sc3c(c2c1=O)CCCS3 | n | n | 11µM | n | n | n
O=C1c2ccccc2-c2nnc(-c3ccccc3)cc21 | 1.26µM | 7.94µM | 0.477µM | 0.562µM | u | n
O=C(NCc1ccccc1)NC1COc2ccccc2C1 (stereo not given) | x | x | n | x | x | x
CCN1CCN(c2ncc3c(n2)CCN(Cc2cc(Br)cs2)C3)CC1 | x | x | n | x | x | x
Nc1ccccc1C(=O)NNC(=O)C(=O)/C=C(\O)c1ccccc1 | n | x | 13µM | n | x | n
Cc1c(N=C/C=C/c2ccccc2)c(=O)n(-c2ccccc2)n1C | n | n | 19µM | n | n | n
CCOC(=O)c1c(-c2ccccc2)oc2ccc(N(C(C)=O)S(=O)(=O)c3cc(C)ccc3C)cc12 | x | x | n | x | n | x
O=C(NN=C1CCCCCC1)C(=O)Nc1cccc(Br)c1 | n | n | 6.01µM | n | n[1.84 µM] | n
CC(C)(C)c1ccc(C(=O)NCCOc2ccccc2)cc1 | 0.32µM | x | 0.34µM | u | x | 0.73µM
CC(C)(C)OC(=O)NCCCCCNC(=O)c1[nH]cnc1C(=O)NC1CCN(C(=O)OC(C)(C)C)CC1 | n | x | n | n | x | n
O=C(Nc1nnc(S(=O)(=O)Nc2ccccc2)s1)C1CCCCC1 | n | x | 8.5µM! | n | x | n
O=C(Nc1ccon1)c1cccc(S(=O)(=O)N2CCCCC2)c1 | n | n | n | n | x | n
O=C(CSc1ccc(-c2ccco2)nn1)c1ccccc1 | n | n | 27µM | u | n | n
Cc1ccc(-c2n[nH]c(=S)n2/N=C/c2c(C)[nH]n(-c3ccccc3)c2=O)cc1 | n | n | 12µM | n | n | n
COc1c(C)cc(Br)cc1C(=O)NC(=S)Nc1ccc(Cl)c(C(=O)O)c1 | n | x | 23.9µM | n | x | n
COc1ccc2c(c1)N(C[C@@H](C)CN(C)C)c1ccccc1S2 | x | n | x | x | n | x
SMILES | NPC1 promoter act | KinaseGlo FLuc | FLuc modulator | Rab9 prom act | SMN2 splice enh | ELG1 genotoxic
Cc1ccc(-c2cc(NC(=O)c3ccccc3Cl)on2)cc1 | x | x | u | x | 12.6µM | x
CCOc1ccc(CCNC(=O)Cn2ccc3cc(S(=O)(=O)N4CCCCCC4)ccc32)cc1 | x | x | n | x | x | x
COc1ccc(CCNC(=O)c2csc3c2CCCCC3)c(OC)c1 | x | x | n | x | u | x
CC1CCc2c(sc3nc(SCC(=O)NCc4ccco4)nc(N)c23)C1 (stereo not given) | n | n | 4.8µM | n | n | n
Cc1ccc(Nc2nc(N)nc(CSc3nc(C)cc(C)n3)n2)cc1 | x | n | n | x | n | x
C=CC1=C2C=C(C3CC3)N(Cc3ccccc3)C=C2C(=O)C(C)(OC(=O)c2ccco2)C1=O (stereo not given) | x | n[7.66 µM] | x | x | n[9.22 µM] | x
Cn1c(SCC2CCCO2)nnc1-c1ccncc1 (stereo not given) | n | n | n | n | n | n
COc1cc2ccccc2cc1C(=O)Nc1cccc(-c2nc3cc(C)c(C)cc3o2)c1 | x | x | 1.2µM | x | n | x
Cc1cccc(C(=O)Nc2nnc(SCC(=O)NC3CC3)s2)c1 | u | x | 19µM | u | x | u
Cc1nn(-c2ccc(Cl)c(Cl)c2Cl)c(=O)c2ccccc12 | n | n | n | n | n | n
CCc1ccc(C(=O)N/N=C/c2cccc3ccccc23)nc1 | n | n | 5.36µM | n | u | u
CCOC(=O)Cc1nnc(-c2ccccc2)o1 | n | n | n | n | n | n
Cc1nc(NC(=O)C2CCCC2)sc1Cc1ccc2c(c1)OCO2 | n | n | 17µM | u | u | n
Cc1ccc(NCc2nc3ccccc3n2C)cc1C | 3.5µM | x | 4.8µM | 2.8µM | x | u
COc1cc2c(cc1OC)CN(C(=O)C1CCCN(C(=O)c3ccc(Cl)cc3)C1)CC2 (stereo not given) | n | x | n | n | x | n
CSc1ccc(S(=O)(=O)N(C)Cc2ccccc2)cc1 | n | n | n | n | n | n
CO/S(=N\S(=O)(=O)c1ccc(Cl)cc1)c1ccc([N+](=O)[O-])cc1 (stereo not given) | n | x | x | n | x | x
COc1ccc2nc(NC(=O)c3cccnc3SC)sc2c1 | u | n | 5.36µM | u | u | u
COc1ccc(C(=O)NC(=S)NC(C)(C)C)cc1Br | n | n | 11µM | u | n | n
COc1ccccc1N1C(C)=CC(=C(C#N)c2nc3ccccc3s2)C=C1C | n | n | 3µM | n | n | n
CCOc1ccc(NC(=O)CSc2nc(=O)n(Cc3cccnc3)c3c2CCC3)cc1 | n | x | n | n | x | n
CCCCOc1ccc(/C=N/Nc2cc(N3CCOCC3)nc(C)n2)cc1 | n | x | u | n | x | n
CCOC(=O)N/N=C/C=C/c1ccccc1 | u | n | u | u | 11µM | u
CCN1CCN(C(=O)c2ccc3c(c2)N(Cc2cc(C)ccc2C)C(=O)c2ccccc2S3=O)CC1 (stereo not given) | x | x | n | x | n | x
COC(=O)c1sc(-c2cccs2)cc1N | u | x | 12µM | n | x | u
SMILES | NPC1 promoter act | KinaseGlo FLuc | FLuc modulator | Rab9 prom act | SMN2 splice enh | ELG1 genotoxic
COc1cccc(C(=O)Nc2ccc3c(c2)C(=O)N(CCC(=O)O)C3=O)c1 | n | n | 17µM | n | n | n
Cc1nc([N+](=O)[O-])c(Sc2nc3ccc([N+](=O)[O-])cc3[nH]2)n1Cc1ccccc1 | n | n | n | n | n | n
Cc1cccc2sc(NC(=O)C3CC3)nc12 | n | x | n | n | x | n
COc1cc(-c2nnc(-c3ccco3)o2)ccc1OCc1ccccc1 | n | n | 15.1µM | n | u | n
COc1ccccc1C(=O)NC(=S)N1CCCc2ccccc21 | n | n | 21µM | n | n | n
O=C(O)c1cn2c3c(ccc(Cl)c3c1=O)OCC2 | n | x | n | n | x | n
